Values joined by “and” are separate entries in the source; they are usually repeats but may differ in a detail not shown here. Equal entries are not always repeated. Out of some 5,500 compounds screened, about 2,000 (36%) were called active. About 18% were inconclusive and are not listed. Rule as the data show it: active = normalized growth mostly below about 0.91 (no sharp cut-off); inconclusive = no clear call, values can overlap the other calls; inactive = mostly above about 0.92. Some of the results follow.
Test: chemical genetic growth profiling, strain panel (AID 1159580);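 also: tested at 20 µM; growth read once vehicle control cultures reached saturation at 30 °C; 1 = growth at the plate median or of vehicle wells; lower values mean less growth of the strain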
Conditions: S. cerevisiae deletion strains, growth OD

Measured: normalized growth

CC1=C(C(C)O)C2=NC1C=c1[nH]c(c(C)c1C(C)O)=Cc1[nH]c(c(CCC(=O)O)c1C)C=c1[nH]c(c(C)c1CCC(=O)O)=C2 (configuration not stated)
inactive: locus YAL013W, strain DEP1, active compounds read low 0.937 | locus YAL021C, strain ccr4, active compounds read low 0.982 | locus YAL026C, strain drs2, active compounds read low 0.988 | locus YAL030W, strain snc1, active compounds read low 0.995 | locus YBL061C, strain skt5, active compounds read low 0.986 | locus YBR009C, strain hhf1, active compounds read low 0.986 | locus YBR021W, strain FUR4, active compounds read low 0.998 | locus YBR023C, strain chs3, active compounds read low 0.986 | locus YBR171W, strain sec66, active compounds read low 0.994 | locus YBR229C, strain ROT2, active compounds read low 1 | locus YBR231C, strain swc5, active compounds read low 0.988 | locus YBR279W, strain paf1, active compounds read low 1.01 | locus YCL011C, strain gbp2, active compounds read low 0.994 | locus YCL016C, strain dcc1, active compounds read low 0.986 | locus YCL029C, strain bik1, active compounds read low 1.02 | locus YCL061C, strain MRC1, active compounds read low 0.989 | locus YCL069W, strain vba3, active compounds read low 0.99 | locus YCR088W, strain abp1, active compounds read low 0.985 | locus YDL005C, strain med2, active compounds read low 0.995 | locus YDL035C, strain GPR1, active compounds read low 0.976 | locus YDL040C, strain nat1, active compounds read low 0.998 | locus YDL074C, strain BRE1, active compounds read low 0.956 | locus YDL101C, strain DUN1, active compounds read low 0.999 | locus YDL185W, strain tfp1, active compounds read low 1 | locus YDL192W, strain arf1, active compounds read low 0.989 | locus YDR001C, strain nth1, active compounds read low 1 | locus YDR069C, strain doa4, active compounds read low 0.999 | locus YDR101C, strain arx1, active compounds read low 1.01 | locus YDR137W, strain rgp1, active compounds read low 1.04 | locus YDR150W, strain NUM1, active compounds read low 0.997 | locus YDR159W, strain sac3, active compounds read low 0.946 | locus YDR162C, strain NBP2, active compounds read low 0.897 | locus YDR195W, strain ref2 0.935 | locus YDR297W, strain sur2, active compounds read low 0.986 | locus YDR318W, strain mcm21, active compounds read low 1.01 | locus YDR334W, strain swr1, active compounds read low 0.993 | locus YDR335W, strain msn5, active compounds read low 1 | locus YDR388W, active compounds read low 1.02 | locus YDR392W, strain spt3, active compounds read low 0.839 | locus YDR502C, strain sam2, active compounds read low 0.977 | locus YEL003W, strain gim4, active compounds read low 0.977 | locus YEL037C, strain rad23, active compounds read low 1 | locus YEL061C, strain CIN8 (second series), active compounds read low 0.996 | locus YEL061C, strain CIN8, active compounds read low 0.995 | locus YER015W, strain faa2, active compounds read low 1.01 | locus YER016W, strain bim1, active compounds read low 0.989 | locus YER110C, active compounds read low 1.03 | locus YER111C, strain swi4, active compounds read low 0.986 | locus YER155C, strain BEM2 (second series), active compounds read low 0.998 | locus YER155C, strain BEM2, active compounds read low 0.995 | locus YER167W, strain BCK2, active compounds read low 0.96 | locus YFR010W, strain ubp6, active compounds read low 0.999 | locus YGL078C, strain dbp3, active compounds read low 1.03 | locus YGL086W, strain mad1, active compounds read low 0.968 | locus YGL167C, strain pmr1, active compounds read low 0.995 | locus YGL173C, strain kem1, active compounds read low 0.983 | locus YGL227W, strain vid30, active compounds read low 0.993 | locus YGL240W, strain doc1, active compounds read low 0.945 | locus YGL248W, strain PDE1, active compounds read low 1.01 | locus YGL253W, strain hxk2, active compounds read low 1 | locus YGR078C, strain PAC10, active compounds read low 0.984 | locus YGR135W, strain pre9, active compounds read low 0.973 | locus YGR252W, strain gcn5, active compounds read low 1 | locus YHR013C, strain ard1, active compounds read low 0.931 | locus YHR027C, strain rpn1, active compounds read low 1 | locus YHR030C, strain SLT2, active compounds read low 1.01 and 1.06 | locus YHR079C, strain IRE1 (second series), active compounds read low 1.01 | locus YHR079C, strain IRE1, active compounds read low 1.05 | locus YHR094C, strain hxt1, active compounds read low 1.02 | locus YHR129C, strain ARP1, active compounds read low 1 | locus YHR142W, strain chs7, active compounds read low 1.01 | locus YHR200W, strain rpn10, active compounds read low 0.986 | locus YIL066C, strain RNR3, active compounds read low 0.98 | locus YIL073C, strain SPO22, active compounds read low 1.12 | locus YIL125W, strain kgd1, active compounds read low 1.02 | locus YIR030C, strain dcg1, active compounds read low 1.01 | locus YJL092W, strain hpr5, active compounds read low 0.992 | locus YJL095W, strain BCK1 (second series), active compounds read low 0.994 | locus YJL095W, strain BCK1, active compounds read low 0.982 and 1.06 | locus YJL115W, strain asf1, active compounds read low 0.977 | locus YJL129C, strain trk1, active compounds read low 0.949 | locus YJL134W, strain LCB3, active compounds read low 1 | locus YJL154C, strain vps35, active compounds read low 0.995 | locus YJL164C, strain tpk1, active compounds read low 0.986 | locus YJL166W, strain qcr8, active compounds read low 0.966 | locus YJL168C, strain set2, active compounds read low 1 | locus YJL187C, strain SWE1 (second series), active compounds read low 1

From PubChem BioAssay AID1159580 (chemical genetic matrix, 2015)
